The first assay concerns PXR homodimer (NR concentration 270 nM). Briefly: PBM binding z-score (relative to random genomic background probes); higher = stronger binding; sequences stand for … in GC…GCGATTGACAGCGTAGAATGAAGG
The procedure, abridged:
(§1)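 Each nuclear receptor dimer, without ligand, was incubated for 1 h on custom Agilent 4×180K protein-binding microarrays. Binding was detected with antibodies against each partner (one per run), and scanned fluorescence was regression-normalized. The binding z-scores are referenced to random human genomic background probes.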
AGTCAAAGTTCATCCAGGTAACGTAAGATATGCT had a PBM binding z-score of 8.19.
Same read-out and setting: the same measure for CTCGAAAGGTCGGTTGAGGTGAGTAGACGGATAA: 0.241.
Still for that read-out and setting: the same measure for CCTTACGGGTCACGAGGTTATAGGACGACGAGCG: 0.176; for ATCGAAAGGTCGACGAGGTGACTATACACCGTTT: 0.829; for AGAATGAGGTTACGAAAGATCAGGGAAACGCTTG: -0.57.
On the same count and under the same terms, the value for TCTGCTAGGTTAACGATGGTCAGCTAATCTGCTA was -0.501; that for ATCGAAAGGTCGACGAGGTGAGTATTCACCGTTT was 0.386.
As to ATATGTAGGTAAGCTGGGGTCATTCAGACTAGGC, the PBM binding z-score amounted to 3.4.
Still for that read-out and setting: the same measure for CATACAGGGTCAGCTAGCCCAGAGTAGGGACGGC: -0.17; for ATCGAAAGATCGAGGTGAGTATAGAGAAAGGGAA: -0.105; for TCTATTAGTTAAAGGGCAACCGACGAGTCCGTTT: 0.941.
Still for that read-out and setting: the same measure for CCTATTATTTGACCATAAGGGCAACCGAAGCTCG: 2.77; for AATACACGGTCATCGTAGGCCAGAGTACGCACAG: 0.177.
For the sequence CGTCCAAGGGCAAAGGTCAGTGAAGAGATGACGG, the PBM binding z-score amounted to 0.541.
On the same count and under the same terms, the same measure for CCTTACGGGTCACAAGGTTATAGCACGACGAGCG: 0.686; for GCGACTGGGGCATCAGCAGGTTCCCATAACTTAA: -0.571.
Turning to AGAACGAGGGCACGCTGAGTTTATAGCAGAGTAG, the PBM binding z-score was 2.87.
On the same count and under the same terms, the same measure for GATACAGGGTCAAGGCCAGATTACGCGTATTGAT: 0.645.
Sequence ATACCAAGGTGAACGTGAGGTCGTTGATACTAAC gave a PBM binding z-score of 1.48.
Same read-out and setting: the value for CCTGCTAGGTCTTGGTCAGCTAATCTACAGTATG was -0.561; that for GCTTGTAGATCAAGGTTACGAAAGACTAAGCTAA was -0.00407; that for CCTGCTAGGTCATGGTCAGCTACTCTACAGTATG was -0.32.
In the case of TCGAGTAGGTTACCAATGGGGCAGTCAGCTTTCT, the PBM binding z-score is -1.34.
Same read-out and setting: the value for GGAACGAGGGAAAAGTTGATAGCATCTGTCGACG was -0.343.
For the sequence ATATGTAGGTTATCGGGTCATTCCGTTTGCGCAT, the PBM binding z-score was 1.27.
Still for that read-out and setting: the value for AGAATGAGGTTCCCAAAGATCAGGGAAACGCTTG was -0.346; that for CCTACTGGGCCAAGGTCATTGATCAGTCAAAGCA was 0.534.
The same measure, in the same setting: the value for ATCTCTAGGTAAAAAGTTCAGTGAAAGAGAGGAC was 1.46.
For CCTTACGGGTCACTCCAGATTATAGCATCGGAGT, the PBM binding z-score came to 0.423.
Sequence AGTCAAAGTTCATCTAGGCAACGTAAGATATGCT had a PBM binding z-score of 4.94.
As for TAGCCTAGGTCAGTCAGGGGCCAGTATAGAAAGC, the PBM binding z-score is -0.639.
Same read-out and setting: the value for CCGACTGGGGCAGAAAGGTTACCACACCATCCGG was -0.219; that for ATATGTAGGTTACATCTGGGTCATTCAGGCTATG was 1.05.
On the same count and under the same terms, the same measure for TCAGACAGATGAAGGTAACTCAGGTACGCAGTCG: 0.216; for CTCGAAAGGTCGGTTAAGGTGAGTATACGGATAA: 0.341; for TCGAGTAGGTTAGGGGCATTCTGAATGGCGTCGA: 0.106.
Same read-out and setting: the value for GATACAGGGTCAAGGCCGGAGTACGCGTATTGAT was 0.0329.
Sequence GCTGCTAGGTCAACTGATGGTCAGTTAAAGCTCG came in with a PBM binding z-score of -0.519.
Still for that read-out and setting: the value for ACTAGCAGGCCAAGTTTGGGCCACTCAAACAAAG was -0.899.

Another assay relates to RARa:RXR (NR concentration 270 nM, RXRa partner concentration 90 nM). The assay is described as above. In a few lines:
as §1
AGTCAAAGTTCATCCAGGTAACGTAAGATATGCT: the PBM binding z-score was found to be 3.69.
On the same count and under the same terms, the same measure for CTCGAAAGGTCGGTTGAGGTGAGTAGACGGATAA: 2.71; for CCTTACGGGTCACGAGGTTATAGGACGACGAGCG: 5.99; for ATCGAAAGGTCGACGAGGTGACTATACACCGTTT: 3.99.
AGAATGAGGTTACGAAAGATCAGGGAAACGCTTG yielded a PBM binding z-score of 2.32.
The same measure, in the same setting: the same measure for TCTGCTAGGTTAACGATGGTCAGCTAATCTGCTA: 0.0866; for ATCGAAAGGTCGACGAGGTGAGTATTCACCGTTT: 3.29; for ATATGTAGGTAAGCTGGGGTCATTCAGACTAGGC: 5.45.
The same measure, in the same setting: the value for CATACAGGGTCAGCTAGCCCAGAGTAGGGACGGC was 3.11.
Still for that read-out and setting: the value for ATCGAAAGATCGAGGTGAGTATAGAGAAAGGGAA was 0.139; that for TCTATTAGTTAAAGGGCAACCGACGAGTCCGTTT was 1.18.
In turn, CCTATTATTTGACCATAAGGGCAACCGAAGCTCG showed a PBM binding z-score of 1.05.
AATACACGGTCATCGTAGGCCAGAGTACGCACAG: the PBM binding z-score came to 0.83.
For CGTCCAAGGGCAAAGGTCAGTGAAGAGATGACGG, the PBM binding z-score was determined as 6.49.
Sequence CCTTACGGGTCACAAGGTTATAGCACGACGAGCG registered a PBM binding z-score of 4.98.
On the same count and under the same terms, the value for GCGACTGGGGCATCAGCAGGTTCCCATAACTTAA was -0.272; that for AGAACGAGGGCACGCTGAGTTTATAGCAGAGTAG was 1.28; that for GATACAGGGTCAAGGCCAGATTACGCGTATTGAT was 5.48.
As to ATACCAAGGTGAACGTGAGGTCGTTGATACTAAC, the PBM binding z-score stood at 3.21.
Regarding CCTGCTAGGTCTTGGTCAGCTAATCTACAGTATG, the PBM binding z-score is -0.0179.
On the same count and under the same terms, the same measure for GCTTGTAGATCAAGGTTACGAAAGACTAAGCTAA: 1.23; for CCTGCTAGGTCATGGTCAGCTACTCTACAGTATG: 2.09; for TCGAGTAGGTTACCAATGGGGCAGTCAGCTTTCT: 0.0626.
On to GGAACGAGGGAAAAGTTGATAGCATCTGTCGACG, for which the PBM binding z-score is -0.659.
On the same count and under the same terms, the same measure for ATATGTAGGTTATCGGGTCATTCCGTTTGCGCAT: 3.83.
On the same count and under the same terms, the value for AGAATGAGGTTCCCAAAGATCAGGGAAACGCTTG was 0.182; that for CCTACTGGGCCAAGGTCATTGATCAGTCAAAGCA was 3.29; that for ATCTCTAGGTAAAAAGTTCAGTGAAAGAGAGGAC was 1.33.
Still for that read-out and setting: the value for CCTTACGGGTCACTCCAGATTATAGCATCGGAGT was 2.96; that for AGTCAAAGTTCATCTAGGCAACGTAAGATATGCT was 3.62; that for TAGCCTAGGTCAGTCAGGGGCCAGTATAGAAAGC was 1.32.
CCGACTGGGGCAGAAAGGTTACCACACCATCCGG returned a PBM binding z-score of 1.85.
ATATGTAGGTTACATCTGGGTCATTCAGGCTATG gave a PBM binding z-score of 2.38.
Take TCAGACAGATGAAGGTAACTCAGGTACGCAGTCG: the PBM binding z-score is 0.684.
Still for that read-out and setting: the value for CTCGAAAGGTCGGTTAAGGTGAGTATACGGATAA was 1.97.
Sequence TCGAGTAGGTTAGGGGCATTCTGAATGGCGTCGA yielded a PBM binding z-score of 0.337.
GATACAGGGTCAAGGCCGGAGTACGCGTATTGAT showed a PBM binding z-score of 4.01.
For GCTGCTAGGTCAACTGATGGTCAGTTAAAGCTCG, the PBM binding z-score came to 2.6.
Regarding ACTAGCAGGCCAAGTTTGGGCCACTCAAACAAAG, the PBM binding z-score is -0.593.

(Values after the supplement of paper PMC6555819.)
